From PubChem
TDP1 cell CPT = growth inhibition of DT40 Tdp1-/-;hTDP1 cells with camptothecin (screen for TDP1 inhibitors). actives 12% (n = 420,000). Potency, µM (top dose mostly 46.2 µM), without a hit: at the top dose activity change, negative = growth inhibition, hits mostly inhibitors. chicken DT40 Tdp1-/-;hTDP1 cells + 20 nM CPT, ATP luminescence, 48 h; note: potency is the fitted concentration of half-maximal effect; nearly all actives have a fitted effect of over 55% in size
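Chicken DT40 Tdp1-/- cells complemented with human TDP1, 400 cells/well, exposed to compounds plus 20 nM camptothecin for at least 48 h at 37 C; viability read as ATP content by CellTiter-Glo luminescence.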
HT1080 IDH1KD tx = kills HT-1080 cells with IDH1 knockdown; HT-1080 IDH1 knockdown viability, ATP luminescence, 48 h; actives 2% (n = 360,000); Potency, µM (top dose mostly 46.1 µM), for inactives: at the top dose activity, negative = toxicity, hits mostly cytotoxic; AID 686971;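 note: potency is the fitted concentration of half-maximal effect; 0% = DMSO wells and -100% = cell-free medium wells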
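After a 2 h attachment period, IDH1KD HT-1080 cells took pin-transferred compound for 48 h at 37 °C; ATP-based luminescence after 10 min room-temperature reagent incubation reported viability.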
TDP1 cell noCPT = qHTS for Inhibitors of human tyrosyl-DNA phosphodiesterase 1 (TDP1): qHTS in cells in absence of CPT; actives 15% (n = 420,000); Potency, µM (series often up to 46.2 µM), inactives show at the highest dose activity change, negative = growth inhibition, usual class: inhibitors; DT40 Tdp1-/- hTDP1 cells, no CPT, ATP luminescence, 48 h; note: potency is the fitted concentration of half-maximal effect; nearly all actives have a fitted effect of over 55% in size
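Compound effects on proliferation are scored in DT40 Tdp1-/-;hTDP1 cells in the absence of CPT. ATP levels (CellTiter-Glo luminescence) are recorded after a ≥48 hr, 37 °C incubation.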
IL1B secr inh = inhibitors of inflammasome signaling (IL-1 beta secretion); actives 4.7% (n = 360,000); activity change, % at 57.5 µM; AID 743279; THP-1 LPS/ATP IL-1B secretion, AlphaLISA, 16 h; hits give low values; in the data active = activity change below about -50%; inconclusive = mostly about -30% to -49%
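Secreted IL-1B measured by AlphaLISA bead assay after 16 h compound exposure of THP-1 cells; compounds (final up to 57.5 uM) added 1 h before LPS (250 ng/mL) and ATP (1.25 mM) stimulation; lower signal means less secretion.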
HT1080-NT tox = kills 2HG-producing HT-1080-NT fibrosarcoma cells; HT-1080-NT fibrosarcoma viability, CellTiter-Glo ATP luminescence, 48 h; Potency, µM (top dose mostly 46.1 µM), for the others: top-dose activity, negative = less viability, hits mostly cytotoxic; actives 1.6% (n = 360,000);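 note: NT is the 2HG producing partner of a matched IDH1 knockdown line; potency is the fitted concentration of half-maximal effect; 0% = DMSO-treated cells and -100% = media-only wells without cells; nearly all actives have a fitted effect of over 55% in size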
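Viability of the 2HG-overproducing fibrosarcoma line after 48 hours of compound exposure at 37 degrees C was determined by luminescence with CellTiter-Glo, and concentration-effect curves were then fitted and categorized.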
Starred values were filed as active, the others as inactive; ? = inconclusive; · = no result shown; [ ] = another dose, or the depositor's remark. Compounds with a hit are over-represented: about 19% of the library has one in this group of screens. Unless noted, calls come from the whole dose curve; as a rule, active = well fitted curve in the direction sought with a large enough effect; inconclusive = small, poorly fitted or top-dose-only effect, or another doubt; inactive = no such curve, though single readings can be large; an effect the other way counts as inactive or inconclusive. Unless noted, % is set by controls: 0 for no effect and ±100 for the full control effect.

SMILES	TDP1 cell CPT	HT1080 IDH1KD tx	TDP1 cell noCPT	IL1B secr inh	HT1080-NT tox
Cc1ccc(-c2cc(-c3ccc(Cl)cc3)c(C#N)c(N)n2)o1	6.5µM*	-12%	9.2µM*	-6	3%
NC(=O)c1ccc(N2CCN(c3ccc(O)cc3)CC2)c([N+](=O)[O-])c1	?	-24%	16µM*	11	-21%
O=C(Nc1cccc(Nc2ccccc2)c1)c1cnn2c1NC(=C1CC1)C=C2C(F)F	4.5µM*	·	14µM*	·	·
Cc1ccc(S(=O)(=O)Nc2ccc3c(c2)OCCO3)cc1C	?	-3%	18µM*	-3	-4%
CCOc1ccc(C(=O)NCC(=O)NNC(=O)CN(C)S(=O)(=O)c2ccc(Cl)cc2)cc1	-2%	11%	-3%	-2	-2%
CC(C)(C)S(=O)N1Cc2cc(C(=O)NCC(F)(F)F)nc(-c3cccc(-c4cccc(F)c4)c3)c2[C@@H]1CCO (some centres not stated)	18µM*	21µM*	18µM*	-2	?
NS(=O)(=O)c1ccc(NC(=O)c2cc(-c3cc(Cl)ccc3O)n[nH]2)cc1	-7%	18µM*	?	-29	?
O=c1c2ccccc2nc(SCCN2CCCCC2)n1CCc1ccccc1	?	15µM*	21µM*	-60*	?
CCc1nn(C(C)C(=O)N2CCN(c3cccc(C(F)(F)F)c3)CC2)c(=O)c2cc3occc3n12 (configuration not stated)	?	·	23µM*	·	·
CCN1C(=O)CC(N2CCN(c3ccc(Cl)cc3)CC2)C1=O (configuration not stated)	-4%	11%	-4%	-18	8%
COc1ccc(-c2ccnc(-n3ncc(C(=O)NCc4ccon4)c3C3CC3)n2)cc1F	?	·	23µM*	·	·
CCCCc1c(O)nc(SCC(=O)N2CCOCC2)n(-c2ccc(C)cc2)c1=O	-14%	3%	?	13	0%
CCc1ccc(OCc2nnc(SCC(=O)N3CCN(c4ccccc4)CC3)o2)cc1	-9%	-6%	-14%	-5	-4%
O=C(NC1CC(=O)N(c2ccc(Cl)cc2)C1)C1CCCCC1 (configuration not stated)	-12%	·	4%	·	·
O=C(NCc1ccc(N2CCCC2=O)cc1)c1ccc(F)cc1	2%	28%	2%	33	10%
CC(=O)c1sc(NC(=O)CCCc2nc3ccccc3c(=O)[nH]2)nc1-c1ccccc1	?	-8%	?	?	-21%
O=C1CCCCCN1C(=O)c1ccccc1	-9%	15%	-8%	9	13%
COC(=O)c1ccc(C2C(C#N)=C(C)NC3=C2C(=O)CC(C)(C)C3)cc1 (configuration not stated)	-22%	10%	-21%	23	2%
O=C(Nc1cc(S(=O)(=O)N2CCCCC2)ccc1N1CCCCC1)c1ccncc1	?	2%	?	-25	0%
COc1ccc(-c2csc3ncnc(N4CCN(S(=O)(=O)c5ccc(C(C)=O)cc5)CC4)c23)cc1	?	?	?	-74*	-26%
Cc1cc(C)cc(Oc2nc(C(F)(F)F)nc3ccccc23)c1	18µM*	?	21µM*	12	?
Cc1ccc2nc(SCC(=O)c3c(C)[nH]c4ccccc34)[nH]c2c1	23µM*	-3%	18µM*	?	-13%
C=CCNC(=S)Nc1cccc2[nH]ncc12	-2%	16%	-3%	21	18%
CC(Sc1nnc(-c2ccccc2F)o1)C(=O)Nc1ccc(N2CCOCC2)cc1 (configuration not stated)	-3%	-9%	6%	-10	-5%
COC(CNC(=O)c1ccc2nc(-c3ccccc3)c(-c3ccccc3)nc2c1)OC	?	-7%	12µM*	?	-3%
SMILES	TDP1 cell CPT	HT1080 IDH1KD tx	TDP1 cell noCPT	IL1B secr inh	HT1080-NT tox
O=C(c1ccc(Br)o1)N1CCN=C1SCc1cccnc1	?	-3%	-13%	-54*	17%
COc1ccccc1C(=O)NCC(=O)N/N=C/c1ccc2c(c1)OCO2	?	21µM*	?	-3	?
CCOC(=O)c1ccc(N2C(=O)c3[nH]nc(-c4ccccc4)c3C2c2cccs2)cc1 (configuration not stated)	23µM*	·	21µM*	·	·
CCOC(=O)c1c(-c2ccc(F)cc2)csc1NC(=O)c1c(-c2ccccc2)noc1C	?	?	21µM*	-4	0%
Cc1c(C(=O)Nc2nnc(C3CC3)s2)oc2ccccc12	-1%	2%	6%	25	-8%
Cc1nc2ccccc2nc1SCC(=O)c1ccccc1	?	-6%	7.3µM*	15	1%
CCC(C)[C@H]1COCCS(=O)(=O)N1Cc1ccc(Br)cc1 (some centres not stated)	18µM*	22%	16µM*	-3	-1%
CCOC(=O)[C@@H]1[C@H]2COc3ccccc3[C@@H]2N2C(=O)N(c3ccc(C)cc3)C(=O)[C@]12C	-20%	5%	-14%	0	3%
COc1ccc(C2CC(=O)C3=C(C2)NC(C)=C(C#N)C3c2ccc(N(C)C)cc2)cc1 (configuration not stated)	8%	-11%	-22%	-66*	-1%
COc1ccc(S(=O)(=O)N2CCC(Oc3ccc(-n4cnnn4)cc3)CC2)cc1	10µM*	·	-25%	·	·
O=C1CCCc2ccccc2N1Cc1cccc(Cl)c1	?	-24%	9.2µM*	3	-14%
COc1cc(S(=O)(=O)N2CCN(c3ccccc3)CC2)ccc1F	?	2%	?	17	16%
Cc1ccc(C(C)C)c(OCC(=O)Nc2sc3c(c2C#N)CC(C)(C)NC3(C)C)c1	?	-16%	21µM*	-12	-15%
O=C(c1ccccc1F)N1CCN(c2ccccc2)CC1	-2%	-8%	-5%	-17	16%
CCOC(=O)c1cnc(SC2CC(=O)N(c3ccc(OC)c(OC)c3)C2=O)nc1N (configuration not stated)	21µM*	14%	?	18	-2%
C=CCn1c(CCC(=O)O)ccc1-c1ccccc1	-9%	-5%	?	-77*	0%
OCCN(Cc1ccccc1)CC(O)COc1ccc2c(c1)OCO2 (configuration not stated)	3%	-1%	-2%	0	-14%
C/C(=C/C(=O)Nc1cccc(F)c1)N1CCCC1	19%	-1%	-3%	0	-18%
COc1ccccc1NC(=O)c1ccc(-n2ccnc2)c([N+](=O)[O-])c1	-8%	21%	-23%	0	16%
CCc1ccc(/C=N/NC(=O)c2cc(-c3ccccc3OC)nc3ccccc23)s1	4.1µM*	-10%	12µM*	-6	-14%
CCc1cccc(C)c1Nc1c(-c2ccc(N3CCOCC3)cc2)nc2ncccn12	23µM*	·	23µM*	·	·
Cc1ccc(S(=O)(=O)NCCN=C(CN2CCCC2)NS(=O)(=O)c2ccc(C)cc2)cc1	-21%	-3%	-15%	-6	11%
COc1ccc(Cl)cc1-c1cc(C(=O)NCc2ccco2)[nH]n1	?	-25%	?	-18	-17%
